Screens deposited in PubChem by National Center for Advancing Translational Sciences (NCATS).
ALOX12 inh = blocks human arachidonate 12S-lipoxygenase. P18054. purified 12hLO, xylenol orange hydroperoxide absorbance. Potency, µM (series often up to 108 µM), for inactives: top-dose activity change, negative = inhibition, actives largely listed as inhibitors. 1.1% of 580,000 active. AID 1671190; also: % is scaled to controls: 0 for no effect and ±100 for the full control effect
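Hydroperoxide product was detected by ferrous iron/xylenol orange as the 573 to 405 nm absorbance ratio. Arachidonic acid at 40 uM (final) was turned over for 30 min at room temperature by 150 nM human 12hLO, pH 7.0 Hepes buffer, after 15 min compound preincubation.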
G9a inh = G9a (human) methyltransferase inhibition; 8.8% of 350,000 active; G9a H3K9 monomethylation, AlphaScreen, 2 h; Q96KQ7; AID 504332; Potency, µM (doses to about 102 µM), without a hit: top-dose activity, negative = inhibition, most hits filed as inhibitors; also: % is scaled to controls: 0 for no effect and ±100 for the full control effect; nearly all actives have a fitted effect of over 75% in size
Target sequence (Q96KQ7 913-1193 limits assumed): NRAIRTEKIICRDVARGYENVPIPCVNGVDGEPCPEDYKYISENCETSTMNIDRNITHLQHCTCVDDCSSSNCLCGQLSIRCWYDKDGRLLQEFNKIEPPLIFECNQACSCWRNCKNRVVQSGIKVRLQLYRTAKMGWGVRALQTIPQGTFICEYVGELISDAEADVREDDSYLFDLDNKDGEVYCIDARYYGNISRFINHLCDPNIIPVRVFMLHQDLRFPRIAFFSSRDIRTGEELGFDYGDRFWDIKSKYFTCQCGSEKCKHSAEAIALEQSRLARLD
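Readings reflect AlphaScreen signal from monomethyl-H3K9 antibody detection. HMT at 20 nM; substrate b-H3K9 500 nM; cofactor SAM 20 uM; 2 h RT reaction; compounds tested as titrations in qHTS with 15 min preincubation.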
HP1b binding inh = inhibitors of HP1-beta chromodomain binding to methylated histone tails. Potency, µM (highest dose often 114 µM), inactives show at the highest dose activity change, negative = inhibition, hits mostly inhibitors. 0.56% of 390,000 active. P83916. AlphaScreen HP1-beta / biotin-H3K9me3 peptide binding; also: nearly all actives have a fitted effect of over 70% in size
Target sequence (P83916 whole entry, looked up): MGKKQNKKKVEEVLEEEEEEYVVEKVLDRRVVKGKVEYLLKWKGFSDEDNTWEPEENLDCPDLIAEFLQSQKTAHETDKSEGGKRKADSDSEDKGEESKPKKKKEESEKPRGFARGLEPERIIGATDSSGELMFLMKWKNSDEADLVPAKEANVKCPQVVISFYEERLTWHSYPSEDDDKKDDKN
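Compound inhibition of the preformed complex between 50 nM HP1-beta and 50 nM biotinylated H3K9me3 peptide was read by AlphaScreen. Buffer was PBS pH 7.4 with 0.01% Tween-20. Incubations ran 30 min at room temperature, with 10 ug/mL donor/acceptor beads.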
Sfp inh = inhibitors of Bacillus subtilis Sfp phosphopantetheinyl transferase; Q9F4F7; Biochemical Sfp PPTase activity, qHTS; Potency, µM, for the others: largest response in the series, negative = inhibition, most hits filed as inhibitors; 3.5% of 310,000 active;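 also: the enzyme is Sfp with the accession as filed and its product quenches rhodamine fluorescence; 0% = enzyme reaction without inhibitor and -100% = no enzyme wells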
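Compounds were incubated with enzyme (final 15 nM) for 15 min at room temperature before substrate addition started the reaction. Fluorescence at 525 nm excitation, 598 nm emission was recorded immediately and after 30 minutes.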
BAZ2B inh = BAZ2B (human) inhibition | Q9UIF8 | AlphaScreen BAZ2B-H3K14Ac peptide displacement | Potency, µM (titrated, usually from 114 µM), for the others: top-dose activity change, negative = inhibition, most hits filed as inhibitors | 4.4% of 360,000 active | AID 504333; also: % is scaled to controls: 0 for no effect and ±100 for the full control effect; nearly all actives have a fitted effect of over 60% in size
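AlphaScreen luminescence quantifies BAZ2B engagement of H3K14Ac peptide; the protein and biotinylated peptide are both at 50 nM final, buffer PBS pH 7.4 with 0.01% Tween-20, all steps at room temperature.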
JMJD2A Tudor = blocks the human JMJD2A Tudor domain; AID 504339; Potency, µM (titrated, usually from 114 µM), for the others: top-dose activity change, negative = inhibition, actives largely listed as inhibitors; AlphaScreen JMJD2A-Tudor / H3K4me3 peptide binding; O75164; 4.4% of 390,000 active; also: % is scaled to controls: 0 for no effect and ±100 for the full control effect; nearly all actives have a fitted effect of over 50% in size
Numbers without * were called inactive; u = inconclusive; x = no result shown; [ ] = remark or other dose. Shown are actives, neighbours in structure and some others; about 8.7% of the full set was active somewhere. Calls follow the shape of the dose curve; as a rule, active = well fitted curve in the direction sought with a large enough effect; inconclusive = small, poorly fitted or top-dose-only effect, or another doubt; inactive = no such curve, though single readings can be large; an effect the other way counts as inactive or inconclusive. Potency is read from the fitted curve at half-maximal effect.

SMILES	ALOX12 inh	G9a inh	HP1b binding inh	Sfp inh	BAZ2B inh	JMJD2A Tudor
c1cncc(-c2cncnc2-n2ccnc2)c1	7.9µM*	x	x	-18%	x	x
CNC(=S)N/N=C/c1ccc(-c2cccc(C(=O)O)c2)o1	u	3%[12.7 µM]	14%	u	-17%	-22%
O=c1oc2cc(O)ccc2cc1-c1nnc(Nc2ccccc2Cl)s1	-32%	x	x	x	x	x
CN(C)c1ccc(C(C(=O)NCc2ccccc2)N(Cc2ccco2)C(=O)c2snc(C(N)=O)c2N)cc1 (stereo unspecified)	5%	35µM*	-16%	7%	u	u
O=C(/C=C/c1ccc(-c2ccc(Cl)cc2Cl)o1)c1ccc(Br)cc1	8.9µM*	x	x	x	x	x
Cc1ccc(/C=C/C(=O)Nc2ccc(Oc3ccccc3)cc2)o1	16µM*	11µM*	u	28µM*	u	-33%
Cc1cc(C(=O)COC(=O)Cc2n[nH]c(=O)c3ccccc23)c(C)n1-c1ccc2c(c1)OCCO2	-16%	50µM*	4%	-13%	-11%	-31%
Cn1nnnc1SCC(=O)c1ccc(Br)s1	1%	x	39%	-49%	0%	-16%
O=C(Nc1cccnc1)c1cccs1	0%	-15%[12.7 µM]	38%	14%	1%	-12%
CCOc1cc2[nH]c(=S)n(CCN3CCC(C)CC3)c(=O)c2cc1OCC	7%	18%[0.501 µM]	34%	3%	-1%	-18%
CCOC(=O)CCNC(=O)N1C[C@@H](Oc2cccnc2)C[C@H]1C(=O)N1CCCC1	2%	x	x	x	x	x
Fc1ccc(-c2[nH]ncc2CNCc2cccc(Cn3cccn3)c2)cc1	18µM*	x	x	x	x	x
COc1ccc(F)cc1C(=O)C1CCCN(Cc2cnc(N3CCCC3)s2)C1 (stereo unspecified)	1%	x	11%[57 µM]	1%	-9%	-15%
Cc1nc(-c2ccsc2)sc1C(=O)Nc1ccc2[nH]c(=O)[nH]c2c1	-10%	x	x	x	x	x
COc1ccc(/C=N/Nc2ccc([N+](=O)[O-])cc2)cc1O	u	u	u	-17%	50µM*	u
CCN(C(=O)CSc1nnc(-c2ccc(F)cc2)n1C)C1CCS(=O)(=O)C1 (stereo unspecified)	0%	x	12%	x	x	-15%
Cc1noc(NS(=O)(=O)c2ccc(NC(=O)CSc3nc4c(cc3C#N)CCCC4)cc2)c1C	-14%	25µM*	39%	u	-9%	-12%
CCOC(=O)Cn1c(CN2CCc3ccccc3C2)nc2c1c(=O)n(C)c(=O)n2C	22%	40µM*	59%	23%	4%	-27%
CC(=O)Nc1ccc(S(=O)(=O)Nc2ccc3c(c2)CCC3)cc1	u	45µM*	-4%	-17%	-18%	-22%
CN(C)CCN1CCN(C2CN(Cc3cn(Cc4cccc(Cl)c4)nn3)S(=O)(=O)C2)CC1 (stereo unspecified)	7.9µM*	x	x	x	x	x
CCc1ccc(-c2cc(C(=O)N/N=C/c3ccccn3)[nH]n2)cc1	6%	99%[59 µM]	-2%	-11%	-15%	-28%
Cn1c(C(C#N)C2=C(Cl)C(=O)N(c3ccccc3)C2=O)nc2ccccc21 (stereo unspecified)	x	14µM*	x	u	8.9µM*	x
CCCOc1ccc(CNC(=O)c2c(OCC)cc(=O)n3c2CCCC3)cc1	28%	x	x	x	x	x
COCC(C)NCC(=O)NC(C)CCc1ccccc1 (stereo unspecified)	u	8.9µM*	-32%	-16%	56µM*	1µM*
COc1ccc(N2CCN(C3CC(=O)N(C)C3=O)CC2)cc1 (stereo unspecified)	2%	u	19%	17%	-6%	3%
SMILES	ALOX12 inh	G9a inh	HP1b binding inh	Sfp inh	BAZ2B inh	JMJD2A Tudor
O=C(C1=C(O)C(=O)N(CCc2ccccc2)C1c1cccs1)c1ccco1 (stereo unspecified)	u	50µM*	6%	22%	u	-19%
COc1ccc(OC)c(CNCc2cccn2-c2nnc(N3CCOCC3)s2)c1	52%	x	x	x	x	x
COc1ccc(OC)c2c(C)cc(N3CCN(C(=O)c4ccc(F)cc4)CC3)nc12	-23%	u	-27%	-24%	50µM*	u
Cc1cc(F)ccc1NCC(=O)N1CCN(S(C)(=O)=O)CC1	-18%	x	x	x	x	x
CC(C)NC(=O)N1CCC(O)(c2csc(CN3CCN(C)CC3)n2)CC1	17%[176 µM]	x	x	x	x	x
Cc1cc(C(=O)O)ccc1N/C=C1\CCCC(C)C1=O (stereo unspecified)	5%	u	-2%	16%	-37%	-28%
CCn1c(=O)c2sc(N3CCCC3)nc2n(CC(=O)Nc2cc(F)ccc2C)c1=O	-8%	x	x	x	x	x
CC(C)N=C1NN=C(c2cccs2)CS1	9%	20µM*	-12%	-21%	-14%	-7%[57.1 µM]
O=C(O)CCc1ccc(-c2ccc(F)cc2)n1CC1CCCO1 (stereo unspecified)	0%	u	7%	7%	-6%	-24%
CCOc1ccc(N(C(C)C(=O)NN=C2CCCCCCC2)S(C)(=O)=O)cc1 (stereo unspecified)	-4%	8%[59 µM]	29%	3%	-4%	-2%
COc1ccc(NC2c3ncccc3C(=O)N2Cc2ccccc2)c(OC)c1 (stereo unspecified)	u	13µM*	-15%	-9%	u	25µM*
S=c1[nH]nc([C@@H]2C[C@H]2c2ccccc2)n1-c1ccccc1Cl	-6%	5µM*	44%	24%	-23%	u
Oc1ccccc1N1CCN(c2ncnc3scc(-c4ccccc4)c23)CC1	-7%	u	-24%	3%	-25%	u
CCCOc1ccc(C(=O)NNC(=S)NC(C)=O)cc1	-3%	u	19%	u	25%[57.1 µM]	28µM*
Cc1noc(C)c1C(=O)N1Cc2ccccc2CC2(CCN(CC3CCNC3)CC2)C1 (stereo unspecified)	2%[6.33 µM]	x	x	x	x	x
Cn1c(-c2cnn(-c3ccccc3)c2-n2cccc2)n[nH]c1=S	u	8.9µM*	13%	10%	-37%	8.9µM*
CCOC(=O)c1ccc(NC(=O)Nc2ccc(F)cc2)cc1	u	-1%	17%	-4%	11%	3%
Cc1ccc2[nH]c(C(=O)NCc3ccc(C(=O)N4CCN(C)CC4)cc3)cc2c1	-23%	x	x	x	x	x
N[C@@H](CO)c1cn([C@@H](Cc2cc3ccccc3[nH]2)C(=O)N2CCNCC2)nn1	u	-6%[12.7 µM]	27%	9%	50µM*	79µM*
CCSC1=C(C#N)C(c2ccccc2OC)CC(=O)N1 (stereo unspecified)	u	-3%[59 µM]	30%	2%	-4%	-10%
CC1CCCCC1NC(=O)CNC(=O)c1cccs1 (stereo unspecified)	19%	14µM*	20%	x	-1%	12%
CC1CCN(CC2CCN(C(=O)NCc3ccc(F)cc3)CC2)CC1	-16%	5%[59 µM]	17%	x	3%	-9%
